# Assay results as given in PubChem BioAssay (Tox21).
# Unmarked numbers belong to inactive results. Calls follow the shape of the full dose curve.
# Target: Acetylcholinesterase (Homo sapiens) (UniProt P22303)
# Experiment: Acetylcholinesterase (AChE) small molecule antagonists: enzyme-based qHTS assay with human liver microsomes (AID 1347399); also: nearly all actives have a fitted effect of over 60% in size
# Settings: Potency: qHTS inhibition; outcome: qHTS inhibition; series mostly up to 115 µM; activity change, negative = inhibition: at the top concentration
# In short: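 Recombinant human AChE (50 mU/mL in the enzyme mix) and human liver microsomes (0.25 mg/mL final) were preincubated with compound and NADPH (0.25 mg/mL final) for 30 min at 37 C. Acetylthiocholine/DTNB was then added; thiocholine was read colorimetrically after 10 min at room temperature.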
# % is scaled to controls: 0 for no effect and ±100 for the full control effect.
# Sequence of Acetylcholinesterase (Homo sapiens) (P22303 whole entry, looked up): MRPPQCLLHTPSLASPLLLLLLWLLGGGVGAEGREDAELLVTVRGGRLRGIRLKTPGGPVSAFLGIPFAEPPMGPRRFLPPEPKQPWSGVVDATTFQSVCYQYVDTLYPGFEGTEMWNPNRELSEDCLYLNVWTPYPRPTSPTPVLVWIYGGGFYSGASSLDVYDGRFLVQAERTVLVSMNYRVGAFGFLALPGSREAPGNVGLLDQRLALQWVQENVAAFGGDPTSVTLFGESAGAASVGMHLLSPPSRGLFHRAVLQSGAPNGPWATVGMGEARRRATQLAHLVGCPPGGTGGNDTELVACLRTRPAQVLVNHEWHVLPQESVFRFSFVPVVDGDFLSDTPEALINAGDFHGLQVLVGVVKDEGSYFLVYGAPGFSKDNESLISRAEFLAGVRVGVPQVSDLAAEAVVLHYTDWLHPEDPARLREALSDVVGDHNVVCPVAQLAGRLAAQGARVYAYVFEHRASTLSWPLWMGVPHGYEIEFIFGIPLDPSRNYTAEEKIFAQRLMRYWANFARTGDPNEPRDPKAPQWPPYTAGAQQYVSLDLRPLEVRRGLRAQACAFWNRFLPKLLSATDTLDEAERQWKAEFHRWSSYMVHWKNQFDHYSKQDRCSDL
row,Structure (SMILES),"activity change, negative = inhibition"
1,C1C[C@@H]2[C@H]3CC[C@H](C3)[C@@H]2C1,-1.06%
2,CCCCCCCCCCCCCCCCCC(=O)OCCCCCCCCCCCCCC(C)C,3.39%
3,CC(C)CCOC(=O)CC(C)C,-0.922%
4,O=C(c1ccccc1)C1CCCCC1,-0.583%
5,CN1[C@@H]2CC[C@H]1CC(OC(=O)C(O)c1ccccc1)C2 (some centres undefined),-0.885% [at 53 µM]
6,CC(C)=CCC/C(C)=C/COC=O,-3.37%
7,COc1cc(NS(=O)(=O)c2ccc(N)cc2)nc(C)n1,-0.672% [at 53 µM]
8,CC1=CC(=O)[C@H]2C[C@@H]1C2(C)C,0.306%
9,Clc1ccccc1-c1nc(-c2ccncc2)no1,-2.43% [at 53 µM]
10,Nc1ccn([C@@H]2O[C@H](CO)[C@@H](O)C2(F)F)c(=O)n1,-0.673% [at 53 µM]
11,O=C(O)c1ccc(CO)o1,0.407%
12,CC1(C)S[C@@H]2[C@H](N=CN3CCCCCC3)C(=O)N2[C@H]1C(=O)O,-1.32% [at 53 µM]
13,COC(=O)c1cc(Cl)ccc1OC,-0.168% [at 53 µM]
14,CCCCN(CCCC)C(C(N)=O)c1ccc(OC)cc1 (centres undefined),-0.136% [at 53 µM]
15,c1ccc2cc3c4ccccc4c4ccccc4c3cc2c1,0.0794%
16,CC(=O)c1cc(C)oc1C,0.511%
17,COc1ccc(OC(=O)N(CC(=O)O)Cc2ccc(OCCc3nc(-c4ccccc4)oc3C)cc2)cc1,-1.33% [at 53 µM]
18,O=S1OCCO1,0.0799%
19,N#CCc1cccc(C(F)(F)F)c1,0.821%
20,C=CCCCCCCCCCCCCCC,-1.13% [at 23.6 µM]
21,CC(C)CCC(=O)CCC(C)C,0.688%
22,CCOC(=O)C1=NN(c2ccc(Cl)cc2Cl)C(C)(C(=O)OCC)C1 (centres undefined),-3.6%
23,CCCCCc1ccc(O)cc1,0.16%
24,Sc1nc2ccccc2s1,-0.38%
